# Inconclusive results are not listed. Where a call stands in place of a potency, no number is given. Unmarked numbers belong to inactive results. Calls of active or inactive are those of the source. Calls come from the whole dose curve; as a rule, active = well fitted inhibition curve with a large enough effect; inconclusive = small, poorly fitted or top-dose-only effect; inactive = no such curve, though single readings can be large or run the other way.
# Experiments:
# [1] = tested on: Zika virus NS2B-NS3 protease (unlinked complex); assay: Primary screen GU Rhodamine qHTS for Zika virus inhibitors: Unlinked NS2B-NS3 protease assay (AID 1347159); note: nearly all actives have a fitted effect of over 60% in size
# In short: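 Percent inhibition derives from the 15-min fluorescence change (ex 480, em 540 nm), normalized to no-enzyme and no-inhibitor wells. Reactions contained 25 nM NS2B-NS3 complex and 1.5 microM substrate in 10 mM Tris-HCl pH 8.0.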
# [2] = tested on: Zika virus NS2B-NS3 protease (linked construct); assay: Primary screen NINDS Rhodamine qHTS for Zika virus inhibitors (AID 1347160); note: nearly all actives have a fitted effect of over 55% in size
# In short: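 In 10 mM Tris-HCl pH 8.0 containing 0.01% Tween 20, linked NS2B-NS3 protease (25 nM final) is exposed to test compounds for 15 min. Cleavage of 1.5 microM Rhodamine110 substrate is tracked by fluorescence over 15 min.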
smiles,measurement,setting,value
O=C(COc1cccc2c(=O)[nH]ccc12)c1ccccc1,Potency,[1],inactive
same,Potency,[2],inactive
COC(=O)[C@@]1(c2ccc(C)cc2)C[C@H]1CN1CCC(O)(c2ccccc2)CC1,Potency,[1],inactive
same,Potency,[2],inactive
C/C(=C\CCC(C)CCO)C(=O)OC1(C)CCC2C(C(=O)O)=COC(OC3OC(CO)C(O)C(O)C3O)C21 (stereo unspecified),Potency,[1],inactive
same,Potency,[2],inactive
CC(Oc1ccc2[nH]nc(/C=C/c3cnn(CCO)c3)c2c1)c1c(Cl)cncc1Cl (stereo unspecified),Potency,[1],inactive
same,Potency,[2],inactive
CC(=O)OC1C(c2ccccc2)CCC(c2ccccc2)C1OC(C)=O (stereo unspecified),Potency,[1],inactive
same,Potency,[2],inactive
NCc1ccc(Nc2ncc(F)c(Nc3ccccc3)n2)cc1,Potency,[1],inactive
same,Potency,[2],inactive
CC(C)CC1NC(=O)C2CC3(O)c4ccccc4NC3N2C1=O (stereo unspecified),Potency,[1],inactive
same,Potency,[2],inactive
O=S(=O)(c1ccc(S(=O)(=O)n2cnc3ccccc32)cc1)N1CCCCCC1,Potency,[1],inactive
same,Potency,[2],inactive
CCOc1ccc(S(=O)(=O)n2c(C)nc3ccccc32)cc1,Potency,[1],inactive
same,Potency,[2],inactive
NC(=O)c1cnc(NCCc2ccc(O)c(Cl)c2)nc1NCc1ccccc1,Potency,[1],inactive
same,Potency,[2],inactive
CC1(C)CC(NC(=O)C(=O)Nc2ccc(Br)cc2)CC(C)(C)N1,Potency,[1],inactive
same,Potency,[2],inactive
C/C1=C\C[C@]2(C)C(=O)C(O)=C([C@H](C)CO)[C@H]2C/C=C(\C)[C@@H](O)CC/C(C)=C/CC1,Potency,[1],inactive
same,Potency,[2],inactive
COC(=O)N[C@H](C(=O)N1[C@@H]2CC[C@@H](C2)[C@H]1c1nc2ccc(-c3ccc4c(c3)C(F)(F)c3cc(-c5cnc([C@@H]6CCC7(CC7)N6C(=O)[C@@H](NC(=O)OC)C(C)C)[nH]5)ccc3-4)cc2[nH]1)C(C)C,Potency,[1],inactive
same,Potency,[2],inactive
C[C@@H]1CN(Cc2ncccn2)C[C@H]1c1nc2c(cnn2C2CCOCC2)c(=O)[nH]1,Potency,[1],inactive
same,Potency,[2],inactive
Cc1c(F)cc(C(=O)NC2CC2)cc1-c1c(F)cn2c(C(C)(C)C)nnc2c1F,Potency,[1],inactive
same,Potency,[2],inactive
Cc1cc(C(=O)N2Cc3cnn(C)c3Nc3ccccc32)ccc1CNC(=O)N1CCC[C@H]1C(=S)N1CCCN(C)CC1,Potency,[1],inactive
same,Potency,[2],inactive
CC1(C)CC[C@]2(C(=O)O[C@@H]3O[C@H](CO)[C@@H](O)[C@H](O)[C@H]3O)CC[C@]3(C)C(=CCC4[C@@]5(C)CC[C@H](O[C@@H]6O[C@H](C(=O)O)[C@@H](O)[C@H](O[C@@H]7O[C@H](CO)[C@H](O)[C@H](O)[C@H]7O)[C@H]6O)C(C)(C)C5CC[C@]43C)C2C1 (stereo partly specified),Potency,[1],inactive
same,Potency,[2],inactive
CC(=O)O[C@H]1CC[C@H](C)[C@@]2(C)[C@H](OC(C)=O)c3c(C)coc3C(=O)[C@H]12,Potency,[1],inactive
same,Potency,[2],inactive
CC1CCC2(OC1)OC1CC3C4CCC5C[C@@H](O[C@@H]6O[C@H](CO[C@@H]7OC[C@@H](O)[C@H](O)[C@H]7O)[C@H](O)[C@H](O)[C@H]6O)CC[C@]5(C)C4CC[C@]3(C)C1C2C (stereo partly specified),Potency,[1],inactive
same,Potency,[2],inactive
O=C(O)CC(=O)OC[C@H]1O[C@@H](Oc2ccc3c(c2)OC[C@H]2c4cc5c(cc4O[C@@H]32)OCO5)[C@H](O)[C@@H](O)[C@@H]1O,Potency,[1],inactive
same,Potency,[2],inactive
Cc1ccc(NC(=O)c2ccc(CN3CC[C@H](N(C)C)C3)c(C(F)(F)F)c2)cc1Nc1nccc(-c2cncnc2)n1,Potency,[1],inactive
same,Potency,[2],inactive
C=CC(C)(CC/C=C(\C)C(=O)OC)OC1OC(COC(=O)CC(C)(O)CC(=O)O)C(OC2OC(CO)C(O)C(O)C2O)C(O)C1O (stereo unspecified),Potency,[1],inactive
same,Potency,[2],inactive
C[C@@H]1O[C@@H](O[C@H]2[C@H](O)[C@@H](O)[C@H](OC[C@H]3O[C@@H](OC(=O)[C@]45CCC(C)(C)C[C@H]4C4=CCC6[C@@]7(C)CC[C@H](O[C@@H]8OC[C@H](O)[C@H](O[C@@H]9O[C@H](CO)[C@@H](O)[C@H](O)[C@H]9O)[C@H]8O)[C@@](C)(CO)C7CC[C@@]6(C)[C@]4(C)CC5)[C@H](O)[C@@H](O)[C@@H]3O)O[C@@H]2CO)[C@H](O)[C@H](O)[C@H]1O (stereo partly specified),"activity change, negative = inhibition",[1],4.91% [at 19.1 µM]
same,"activity change, negative = inhibition",[2],3.05% [at 10.7 µM]
C[C@@H]1O[C@@H](O[C@H]2[C@H](O)[C@@H](O[C@@H]3O[C@H](CO)[C@@H](O)[C@H](O[C@@H]4O[C@H](CO)[C@@H](O)[C@H](O)[C@H]4O)[C@H]3O)[C@H](O[C@H]3CC[C@@]4(C)C(=CC[C@@H]5C4CC[C@@]4(C)C5C[C@@H]5OC6(CC[C@@](C)(CO[C@@H]7O[C@H](CO)[C@@H](O)[C@H](O)[C@H]7O)O6)[C@@H](C)[C@@H]54)C3)O[C@@H]2CO)[C@H](O)[C@H](O)[C@H]1O (stereo partly specified),"activity change, negative = inhibition",[1],33% [at 19.1 µM]
same,outcome,[2],inactive [at 10.7 µM]
COc1cc(C(=O)O)ccc1OC1OC(CO)C(O)C(O)C1O (stereo unspecified),Potency,[1],inactive
same,Potency,[2],inactive
CCC(C)C(=O)OC1CC(O)C23C4OCC5(C(O)CC2C1(C)C(O)O4)C3C(=O)C(O)C1(C)C(O)(c2ccoc2)CC2OC251 (stereo unspecified),Potency,[1],inactive
same,Potency,[2],inactive
O=C(O)c1cccc(S(=O)(=O)N2CCc3ccccc3C2)c1,Potency,[1],inactive
same,Potency,[2],inactive
CC(=O)C1=C(C)N(c2cccc(C(F)(F)F)c2)C(=O)N[C@H]1c1ccc(C#N)nc1,Potency,[1],inactive
same,Potency,[2],inactive
